# Experimental data as given in ChEMBL document CHEMBL1961873, “Compounds: GSK PKIS; Assays: Nanosyn kinase panel” (2012).
# Key:
# [1] = tested on: Epidermal growth factor receptor (Homo sapiens), P00533 [T790M]; details: at 1 µM
# [2] = tested on: Epidermal growth factor receptor (Homo sapiens), P00533 [L858R,T790M]; details: at 0.1 µM
# [3] = tested on: Epidermal growth factor receptor (Homo sapiens), P00533 [L858R,T790M]; details: at 1 µM
# [4] = target: Ephrin type-A receptor 2 (Homo sapiens) (UniProt P29317); details: at 0.1 µM
# [5] = target: Ephrin type-A receptor 2 (Homo sapiens) (UniProt P29317); details: at 1 µM
# [6] = target: T1, Ephrin type-A receptor 3 (Homo sapiens) (UniProt P29320); details: at 0.1 µM
# T1 sequence (whole entry): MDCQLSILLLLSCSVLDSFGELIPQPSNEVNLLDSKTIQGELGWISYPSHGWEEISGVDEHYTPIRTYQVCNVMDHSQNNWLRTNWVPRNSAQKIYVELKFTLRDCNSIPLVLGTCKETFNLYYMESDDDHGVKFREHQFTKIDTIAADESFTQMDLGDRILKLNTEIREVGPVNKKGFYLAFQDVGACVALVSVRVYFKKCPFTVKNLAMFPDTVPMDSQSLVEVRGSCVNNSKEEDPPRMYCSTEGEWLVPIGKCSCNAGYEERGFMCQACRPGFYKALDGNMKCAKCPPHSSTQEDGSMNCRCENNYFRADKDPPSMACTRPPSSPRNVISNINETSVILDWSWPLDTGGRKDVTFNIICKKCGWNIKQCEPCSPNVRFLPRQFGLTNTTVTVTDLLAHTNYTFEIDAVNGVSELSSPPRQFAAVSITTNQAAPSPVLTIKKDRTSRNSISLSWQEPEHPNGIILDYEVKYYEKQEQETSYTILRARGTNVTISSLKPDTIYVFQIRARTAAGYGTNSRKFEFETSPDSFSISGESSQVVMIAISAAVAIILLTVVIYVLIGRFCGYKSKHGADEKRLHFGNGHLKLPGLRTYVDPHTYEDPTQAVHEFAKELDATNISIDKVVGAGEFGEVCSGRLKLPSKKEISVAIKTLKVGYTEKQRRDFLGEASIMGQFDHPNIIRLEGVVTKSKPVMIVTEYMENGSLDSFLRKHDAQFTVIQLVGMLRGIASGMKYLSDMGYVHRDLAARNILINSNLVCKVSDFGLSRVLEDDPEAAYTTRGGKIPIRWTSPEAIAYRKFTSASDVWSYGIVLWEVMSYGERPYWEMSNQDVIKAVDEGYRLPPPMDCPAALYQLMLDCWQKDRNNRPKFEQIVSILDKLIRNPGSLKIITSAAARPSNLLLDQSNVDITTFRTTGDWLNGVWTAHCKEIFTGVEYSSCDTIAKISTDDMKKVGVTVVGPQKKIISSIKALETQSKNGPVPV
# [7] = target: T1, Ephrin type-A receptor 3 (Homo sapiens); details: at 1 µM
# [8] = target: Ephrin type-A receptor 4 (Homo sapiens) (UniProt P54764); details: at 0.1 µM
# [9] = target: Ephrin type-A receptor 4 (Homo sapiens) (UniProt P54764); details: at 1 µM
# [10] = target: T2, Ephrin type-B receptor 2 (Homo sapiens) (UniProt P29323); details: at 0.1 µM
# T2 sequence (whole entry): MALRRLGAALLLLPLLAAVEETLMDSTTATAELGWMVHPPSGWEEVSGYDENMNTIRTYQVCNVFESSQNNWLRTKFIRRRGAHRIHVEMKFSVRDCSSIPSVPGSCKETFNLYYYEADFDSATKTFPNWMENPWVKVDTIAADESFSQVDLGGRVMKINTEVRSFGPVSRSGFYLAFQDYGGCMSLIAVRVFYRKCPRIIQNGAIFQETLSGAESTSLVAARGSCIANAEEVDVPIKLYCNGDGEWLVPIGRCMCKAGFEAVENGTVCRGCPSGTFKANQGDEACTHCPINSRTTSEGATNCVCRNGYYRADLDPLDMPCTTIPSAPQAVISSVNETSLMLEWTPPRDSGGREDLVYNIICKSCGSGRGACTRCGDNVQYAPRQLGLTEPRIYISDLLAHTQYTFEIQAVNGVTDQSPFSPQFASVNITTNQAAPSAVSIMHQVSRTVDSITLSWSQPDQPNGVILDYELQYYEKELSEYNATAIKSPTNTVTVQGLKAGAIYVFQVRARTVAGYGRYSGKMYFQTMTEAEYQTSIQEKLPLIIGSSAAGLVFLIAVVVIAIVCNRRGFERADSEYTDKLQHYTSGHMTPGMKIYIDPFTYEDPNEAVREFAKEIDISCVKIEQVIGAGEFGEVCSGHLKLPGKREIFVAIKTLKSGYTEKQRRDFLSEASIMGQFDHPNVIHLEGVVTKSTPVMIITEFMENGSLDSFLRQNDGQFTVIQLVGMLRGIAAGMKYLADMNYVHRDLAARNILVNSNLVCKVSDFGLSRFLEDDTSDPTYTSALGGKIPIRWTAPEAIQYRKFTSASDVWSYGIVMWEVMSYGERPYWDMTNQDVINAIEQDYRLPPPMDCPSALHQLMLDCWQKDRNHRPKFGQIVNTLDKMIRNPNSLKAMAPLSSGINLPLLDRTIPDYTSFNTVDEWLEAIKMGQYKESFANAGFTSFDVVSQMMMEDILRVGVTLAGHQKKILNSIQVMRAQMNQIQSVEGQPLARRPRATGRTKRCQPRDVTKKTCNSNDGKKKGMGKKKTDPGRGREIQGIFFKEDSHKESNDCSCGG
# [11] = target: T2, Ephrin type-B receptor 2 (Homo sapiens); details: at 1 µM
# [12] = target: T3, Ephrin type-B receptor 3 (Homo sapiens) (UniProt P54753); details: at 0.1 µM
# T3 sequence (whole entry): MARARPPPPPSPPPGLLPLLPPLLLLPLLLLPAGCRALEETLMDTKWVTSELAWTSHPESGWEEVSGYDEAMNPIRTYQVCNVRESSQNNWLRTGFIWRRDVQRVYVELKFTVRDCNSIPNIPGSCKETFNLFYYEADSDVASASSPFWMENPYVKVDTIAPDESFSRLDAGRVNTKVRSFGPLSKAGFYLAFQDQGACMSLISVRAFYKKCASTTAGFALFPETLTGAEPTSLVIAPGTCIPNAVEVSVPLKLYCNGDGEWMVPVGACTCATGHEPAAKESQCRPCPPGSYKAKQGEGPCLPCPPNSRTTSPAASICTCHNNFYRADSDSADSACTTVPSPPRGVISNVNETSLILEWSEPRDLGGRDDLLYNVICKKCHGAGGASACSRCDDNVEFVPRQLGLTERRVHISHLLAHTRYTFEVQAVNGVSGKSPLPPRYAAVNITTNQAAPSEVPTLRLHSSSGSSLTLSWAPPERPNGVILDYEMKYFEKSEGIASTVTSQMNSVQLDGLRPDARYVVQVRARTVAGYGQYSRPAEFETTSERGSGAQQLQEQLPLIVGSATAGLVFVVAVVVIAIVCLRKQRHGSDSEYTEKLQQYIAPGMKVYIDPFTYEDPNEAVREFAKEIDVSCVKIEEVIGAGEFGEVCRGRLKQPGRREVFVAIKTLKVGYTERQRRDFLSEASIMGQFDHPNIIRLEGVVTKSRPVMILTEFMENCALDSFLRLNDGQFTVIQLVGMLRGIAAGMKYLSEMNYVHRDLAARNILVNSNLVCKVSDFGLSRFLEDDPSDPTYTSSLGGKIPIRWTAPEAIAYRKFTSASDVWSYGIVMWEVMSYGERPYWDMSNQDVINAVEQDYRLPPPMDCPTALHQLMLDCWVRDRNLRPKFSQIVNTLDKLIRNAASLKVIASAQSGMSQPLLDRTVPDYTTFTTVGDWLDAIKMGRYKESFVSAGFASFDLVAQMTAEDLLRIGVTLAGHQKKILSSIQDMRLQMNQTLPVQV
# [13] = target: T3, Ephrin type-B receptor 3 (Homo sapiens); details: at 1 µM
# [14] = target: T4, Ephrin type-B receptor 4 (Homo sapiens) (UniProt P54760); details: at 0.1 µM
# T4 sequence (whole entry): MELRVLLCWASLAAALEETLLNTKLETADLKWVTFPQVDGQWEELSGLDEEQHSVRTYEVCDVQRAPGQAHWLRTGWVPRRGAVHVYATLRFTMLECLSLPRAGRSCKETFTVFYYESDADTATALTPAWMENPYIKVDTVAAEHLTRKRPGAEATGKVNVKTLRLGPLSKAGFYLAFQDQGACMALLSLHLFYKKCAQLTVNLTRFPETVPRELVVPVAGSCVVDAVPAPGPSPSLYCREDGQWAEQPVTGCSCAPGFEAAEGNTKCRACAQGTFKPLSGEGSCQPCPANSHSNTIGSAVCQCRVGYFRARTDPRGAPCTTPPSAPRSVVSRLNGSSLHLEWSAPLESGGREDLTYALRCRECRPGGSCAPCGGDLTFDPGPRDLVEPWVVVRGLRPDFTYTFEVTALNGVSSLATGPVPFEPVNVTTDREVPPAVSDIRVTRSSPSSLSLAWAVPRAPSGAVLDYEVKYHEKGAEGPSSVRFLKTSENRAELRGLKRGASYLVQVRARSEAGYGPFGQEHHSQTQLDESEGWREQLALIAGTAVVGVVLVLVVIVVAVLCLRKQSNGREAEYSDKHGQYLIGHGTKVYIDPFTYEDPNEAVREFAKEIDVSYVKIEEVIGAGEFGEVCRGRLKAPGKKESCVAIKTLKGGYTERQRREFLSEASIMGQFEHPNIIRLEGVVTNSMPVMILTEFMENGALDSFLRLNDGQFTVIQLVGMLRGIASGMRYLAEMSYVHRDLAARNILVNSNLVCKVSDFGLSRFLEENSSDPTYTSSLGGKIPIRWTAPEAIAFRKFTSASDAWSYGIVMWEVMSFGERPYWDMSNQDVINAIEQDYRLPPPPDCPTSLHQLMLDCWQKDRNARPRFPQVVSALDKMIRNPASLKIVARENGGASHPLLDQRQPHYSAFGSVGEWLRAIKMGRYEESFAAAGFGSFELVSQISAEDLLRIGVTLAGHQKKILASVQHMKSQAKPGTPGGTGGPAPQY
# [15] = target: T4, Ephrin type-B receptor 4 (Homo sapiens); details: at 1 µM
# [16] = target: Receptor tyrosine-protein kinase erbB-2 (Homo sapiens) (UniProt P04626); details: at 0.1 µM
# [17] = target: Receptor tyrosine-protein kinase erbB-2 (Homo sapiens) (UniProt P04626); details: at 1 µM
# [18] = target: Receptor tyrosine-protein kinase erbB-4 (Homo sapiens) (UniProt Q15303); details: at 0.1 µM
# [19] = target: Receptor tyrosine-protein kinase erbB-4 (Homo sapiens) (UniProt Q15303); details: at 1 µM
# [20] = target: Tyrosine-protein kinase Fer (Homo sapiens) (UniProt P16591); details: at 0.1 µM;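 also: reported figures are averaged percent inhibition of FER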
# Sequence of Tyrosine-protein kinase Fer (Homo sapiens) (P16591 whole entry, looked up): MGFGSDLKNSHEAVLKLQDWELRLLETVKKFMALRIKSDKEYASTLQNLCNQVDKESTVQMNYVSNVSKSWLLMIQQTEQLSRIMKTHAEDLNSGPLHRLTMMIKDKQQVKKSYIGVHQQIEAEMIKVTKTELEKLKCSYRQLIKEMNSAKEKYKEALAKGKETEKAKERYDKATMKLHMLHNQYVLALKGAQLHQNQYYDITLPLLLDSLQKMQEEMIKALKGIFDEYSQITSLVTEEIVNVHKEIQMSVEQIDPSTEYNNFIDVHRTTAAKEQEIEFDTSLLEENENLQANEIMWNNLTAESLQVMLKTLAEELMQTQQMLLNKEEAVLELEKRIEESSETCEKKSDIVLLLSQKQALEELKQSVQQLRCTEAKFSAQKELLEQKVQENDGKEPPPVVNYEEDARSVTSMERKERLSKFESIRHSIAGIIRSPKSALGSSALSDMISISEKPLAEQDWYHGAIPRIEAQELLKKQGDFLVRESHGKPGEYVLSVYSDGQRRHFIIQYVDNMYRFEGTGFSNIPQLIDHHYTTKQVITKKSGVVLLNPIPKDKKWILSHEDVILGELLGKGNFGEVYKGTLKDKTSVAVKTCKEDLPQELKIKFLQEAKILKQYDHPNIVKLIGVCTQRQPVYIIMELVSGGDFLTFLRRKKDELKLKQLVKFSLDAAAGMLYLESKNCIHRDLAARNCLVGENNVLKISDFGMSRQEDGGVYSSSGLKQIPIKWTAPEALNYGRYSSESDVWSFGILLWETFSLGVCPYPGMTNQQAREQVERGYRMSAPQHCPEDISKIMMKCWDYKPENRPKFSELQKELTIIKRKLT
# Sequence of Receptor tyrosine-protein kinase erbB-2 (Homo sapiens) (P04626 whole entry): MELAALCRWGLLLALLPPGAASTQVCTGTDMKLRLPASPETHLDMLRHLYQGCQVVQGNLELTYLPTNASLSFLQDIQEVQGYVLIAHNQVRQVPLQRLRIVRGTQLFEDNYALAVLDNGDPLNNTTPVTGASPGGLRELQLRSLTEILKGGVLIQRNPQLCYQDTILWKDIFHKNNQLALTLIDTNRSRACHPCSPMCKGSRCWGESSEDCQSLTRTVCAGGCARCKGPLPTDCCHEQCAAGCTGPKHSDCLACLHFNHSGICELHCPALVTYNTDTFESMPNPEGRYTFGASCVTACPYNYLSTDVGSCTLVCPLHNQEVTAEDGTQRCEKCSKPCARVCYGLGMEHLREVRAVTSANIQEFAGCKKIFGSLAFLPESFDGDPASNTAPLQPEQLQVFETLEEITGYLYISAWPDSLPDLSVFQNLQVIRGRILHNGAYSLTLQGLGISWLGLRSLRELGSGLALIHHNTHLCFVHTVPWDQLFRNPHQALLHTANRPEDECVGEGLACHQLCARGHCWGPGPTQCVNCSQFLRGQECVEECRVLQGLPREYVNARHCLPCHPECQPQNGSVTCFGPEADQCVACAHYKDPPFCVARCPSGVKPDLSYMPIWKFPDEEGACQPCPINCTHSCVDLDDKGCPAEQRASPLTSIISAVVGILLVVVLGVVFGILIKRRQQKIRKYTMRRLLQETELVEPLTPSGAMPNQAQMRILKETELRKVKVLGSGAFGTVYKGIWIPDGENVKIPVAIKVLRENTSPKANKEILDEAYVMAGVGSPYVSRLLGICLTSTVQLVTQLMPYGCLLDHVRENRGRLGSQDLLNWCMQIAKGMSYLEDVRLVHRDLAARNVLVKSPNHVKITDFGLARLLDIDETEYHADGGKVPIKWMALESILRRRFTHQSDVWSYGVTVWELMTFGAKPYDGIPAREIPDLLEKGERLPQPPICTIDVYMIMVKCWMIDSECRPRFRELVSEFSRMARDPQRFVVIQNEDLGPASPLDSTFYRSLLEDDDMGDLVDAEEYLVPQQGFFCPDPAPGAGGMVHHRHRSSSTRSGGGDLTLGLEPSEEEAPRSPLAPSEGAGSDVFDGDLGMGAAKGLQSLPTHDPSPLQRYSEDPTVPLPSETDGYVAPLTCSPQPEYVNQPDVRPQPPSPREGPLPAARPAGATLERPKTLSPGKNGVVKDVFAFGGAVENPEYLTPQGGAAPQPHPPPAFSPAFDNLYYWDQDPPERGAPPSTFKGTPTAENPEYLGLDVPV
# Sequence of Ephrin type-A receptor 2 (Homo sapiens) (P29317 whole entry): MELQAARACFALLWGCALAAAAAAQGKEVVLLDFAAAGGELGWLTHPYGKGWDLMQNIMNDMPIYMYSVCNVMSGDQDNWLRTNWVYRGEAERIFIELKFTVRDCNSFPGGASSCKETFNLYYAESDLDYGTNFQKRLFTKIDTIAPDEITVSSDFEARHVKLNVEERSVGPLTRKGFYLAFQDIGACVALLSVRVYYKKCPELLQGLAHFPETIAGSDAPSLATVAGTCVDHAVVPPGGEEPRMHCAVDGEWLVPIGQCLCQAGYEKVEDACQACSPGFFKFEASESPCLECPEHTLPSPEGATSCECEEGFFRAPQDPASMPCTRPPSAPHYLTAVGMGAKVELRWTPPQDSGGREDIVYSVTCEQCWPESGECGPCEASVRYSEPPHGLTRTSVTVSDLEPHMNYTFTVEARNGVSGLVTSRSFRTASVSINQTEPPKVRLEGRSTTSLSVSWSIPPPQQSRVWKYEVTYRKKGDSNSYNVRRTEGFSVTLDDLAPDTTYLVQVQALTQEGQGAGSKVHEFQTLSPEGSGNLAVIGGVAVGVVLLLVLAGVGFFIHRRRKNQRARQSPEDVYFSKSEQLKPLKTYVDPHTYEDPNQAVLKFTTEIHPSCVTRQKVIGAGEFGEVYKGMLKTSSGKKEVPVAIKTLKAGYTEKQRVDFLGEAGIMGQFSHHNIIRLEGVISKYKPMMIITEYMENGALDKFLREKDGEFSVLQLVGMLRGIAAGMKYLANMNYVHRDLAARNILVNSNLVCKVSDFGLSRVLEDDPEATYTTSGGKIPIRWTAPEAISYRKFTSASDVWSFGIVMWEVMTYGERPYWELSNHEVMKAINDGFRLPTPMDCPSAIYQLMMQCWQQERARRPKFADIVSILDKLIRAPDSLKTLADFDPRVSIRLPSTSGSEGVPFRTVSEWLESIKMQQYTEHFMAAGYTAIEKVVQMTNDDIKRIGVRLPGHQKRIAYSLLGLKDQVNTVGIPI
# Sequence of Ephrin type-A receptor 4 (Homo sapiens) (P54764 whole entry): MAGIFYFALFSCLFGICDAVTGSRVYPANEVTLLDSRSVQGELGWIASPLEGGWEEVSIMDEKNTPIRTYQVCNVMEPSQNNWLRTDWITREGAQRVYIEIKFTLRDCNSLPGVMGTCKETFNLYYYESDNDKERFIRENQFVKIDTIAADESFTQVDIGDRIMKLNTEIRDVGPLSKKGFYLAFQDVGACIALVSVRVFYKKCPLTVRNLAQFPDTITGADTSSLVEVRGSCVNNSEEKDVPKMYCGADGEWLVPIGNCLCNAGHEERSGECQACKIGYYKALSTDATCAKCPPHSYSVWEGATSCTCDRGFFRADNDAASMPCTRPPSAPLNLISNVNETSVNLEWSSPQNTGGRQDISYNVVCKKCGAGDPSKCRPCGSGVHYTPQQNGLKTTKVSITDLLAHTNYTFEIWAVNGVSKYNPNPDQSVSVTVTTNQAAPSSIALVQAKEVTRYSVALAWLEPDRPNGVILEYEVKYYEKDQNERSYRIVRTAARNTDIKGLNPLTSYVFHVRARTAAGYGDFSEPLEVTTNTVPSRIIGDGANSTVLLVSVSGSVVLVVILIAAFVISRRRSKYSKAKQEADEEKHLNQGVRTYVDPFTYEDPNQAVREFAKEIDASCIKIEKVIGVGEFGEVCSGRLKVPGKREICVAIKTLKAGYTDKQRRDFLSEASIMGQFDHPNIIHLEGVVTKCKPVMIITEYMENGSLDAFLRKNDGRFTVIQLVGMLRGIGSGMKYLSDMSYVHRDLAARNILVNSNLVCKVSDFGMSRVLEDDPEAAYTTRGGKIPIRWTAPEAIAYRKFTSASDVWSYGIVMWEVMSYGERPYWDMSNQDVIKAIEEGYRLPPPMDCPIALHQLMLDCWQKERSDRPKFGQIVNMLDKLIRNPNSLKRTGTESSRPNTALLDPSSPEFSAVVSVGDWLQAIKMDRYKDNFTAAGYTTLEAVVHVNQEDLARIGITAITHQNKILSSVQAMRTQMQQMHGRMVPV
SMILES,inhibition [1] [%],inhibition [2] [%],inhibition [3] [%],inhibition [4] [%],inhibition [5] [%],inhibition [6] [%],inhibition [7] [%],inhibition [8] [%],inhibition [9] [%],inhibition [10] [%],inhibition [11] [%],inhibition [12] [%],inhibition [13] [%],inhibition [14] [%],inhibition [15] [%],inhibition [16] [%],inhibition [17] [%],inhibition [18] [%],inhibition [19] [%],inhibition [20] [%]
CN1CCN(CCCNc2nc3ccc(Oc4ccc(NC(=O)Nc5cc(C(F)(F)F)ccc5F)cc4)cc3[nH]2)CC1,-2.83,-0.44,-4.26,-3.26,2.37,-0.6,-0.47,6.02,25.9,9.54,58.8,-3.09,-6.41,-1.44,16.4,-2.7,-2.07,3.38,2.56,3.88
O=C(Nc1n[nH]c2cc(-c3ccccc3)ccc12)C1CC1,4.64,2.81,3.37,1.75,3.8,5.17,6.3,6.13,18.9,6.68,17.1,2.9,2.89,2.92,4.63,4.46,1.33,13.8,15.8,6.13
COc1ccc(-c2ccc3c(NC(=O)C4CC4)n[nH]c3n2)cc1,4.06,-0.83,5.32,0.96,0.05,2.4,3.41,6.38,10.4,1.78,5.25,3.22,2.79,1.54,-0.15,2.9,3.27,4.2,3.94,2
CNC(=O)c1cncc(/C=C/c2c(C)cccc2C)c1,0.11,0.33,1.36,8.07,44.4,2.95,16.1,25.5,80.9,23.2,65.9,-1,2.29,7.98,45.7,-0.21,1.84,-1.45,2.45,1.13
COc1cc2ncn(-c3cc(OCCc4ccccc4)c(C(N)=O)s3)c2cc1OC,0.49,0.55,4.9,1.97,0.66,3.06,4.07,4.63,3.61,3.87,6.52,2.67,2.11,2.03,2.56,2.58,2.47,13.8,13.1,4.91
NS(=O)(=O)c1ccc(Nc2cc(-c3ccc(O)c(F)c3)n[nH]2)cc1,-0.95,-2.9,-4.28,-1.33,-1.33,-4.5,-0.8,-6.46,-5.56,-3.09,-1.29,-8.08,-5.11,-0.68,-0.49,-5.39,-4.29,–,-6.22,5.83
Clc1ccc(CNc2nccc(-c3cnn4ncccc34)n2)cc1,-0.46,0.01,3.09,1.88,1.02,2.21,3.84,5.02,13,7.93,9.79,2.09,2,0.83,0.64,-2.69,2.99,3.33,1.08,3.91
